Assay results from PubChem BioAssay AID1159580 (chemical genetic matrix, 2015).
Values joined by “and” are separate entries in the source; they are usually repeats but may differ in a detail not shown here. Equal values may be shown once. Screen size: about 5,500 compounds; about 2,000 (36%) were called active. Not shown: some 18% with an inconclusive outcome. Rule as the data show it: active = normalized growth mostly below about 0.91 (no sharp cut-off); inconclusive = no clear call, values can overlap the other calls; inactive = mostly above about 0.92. This is one part of the list.

Test: chemical genetic growth profiling, strain panel (AID 1159580);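 also: tested at 20 µM; growth read once vehicle control cultures reached saturation at 30 °C; 1 = growth at the plate median or of vehicle wells; lower values mean less growth of the strain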
Details: S. cerevisiae deletion strains, growth OD

Measured: normalized growth

Cc1cc(C)nc(NS(=O)(=O)c2ccc(N)cc2)n1
inactive: locus YAL013W, strain DEP1, active compounds read low 0.998 | locus YAL021C, strain ccr4, active compounds read low 0.957 | locus YAL026C, strain drs2, active compounds read low 0.974 | locus YAL030W, strain snc1, active compounds read low 0.972 | locus YBL061C, strain skt5, active compounds read low 0.985 | locus YBR009C, strain hhf1, active compounds read low 0.934 | locus YBR021W, strain FUR4, active compounds read low 1.01 | locus YBR023C, strain chs3, active compounds read low 0.982 | locus YBR171W, strain sec66, active compounds read low 0.989 | locus YBR229C, strain ROT2, active compounds read low 0.999 | locus YBR231C, strain swc5, active compounds read low 0.998 | locus YBR279W, strain paf1, active compounds read low 0.982 | locus YCL011C, strain gbp2, active compounds read low 0.96 | locus YCL016C, strain dcc1, active compounds read low 0.966 | locus YCL029C, strain bik1, active compounds read low 0.981 | locus YCL069W, strain vba3, active compounds read low 0.969 | locus YCR088W, strain abp1, active compounds read low 0.965 | locus YDL005C, strain med2, active compounds read low 0.969 | locus YDL035C, strain GPR1, active compounds read low 0.988 | locus YDL040C, strain nat1, active compounds read low 0.98 | locus YDL074C, strain BRE1, active compounds read low 1.01 | locus YDL101C, strain DUN1, active compounds read low 0.99 | locus YDL134C, strain PPH21, active compounds read low 0.996 | locus YDL185W, strain tfp1, active compounds read low 0.938 | locus YDL192W, strain arf1, active compounds read low 0.963 | locus YDR001C, strain nth1, active compounds read low 0.963 | locus YDR069C, strain doa4, active compounds read low 0.991 | locus YDR101C, strain arx1, active compounds read low 1 | locus YDR137W, strain rgp1, active compounds read low 0.981 | locus YDR150W, strain NUM1, active compounds read low 0.999 | locus YDR159W, strain sac3, active compounds read low 0.914 | locus YDR162C, strain NBP2, active compounds read low 0.981 | locus YDR195W, strain ref2 0.959 | locus YDR297W, strain sur2, active compounds read low 0.983 | locus YDR318W, strain mcm21, active compounds read low 0.964 | locus YDR334W, strain swr1, active compounds read low 0.985 | locus YDR335W, strain msn5, active compounds read low 0.977 | locus YDR388W, active compounds read low 0.967 | locus YDR392W, strain spt3, active compounds read low 0.91 | locus YDR502C, strain sam2, active compounds read low 0.98 | locus YEL003W, strain gim4, active compounds read low 0.967 | locus YEL037C, strain rad23, active compounds read low 0.983 | locus YEL061C, strain CIN8 (second series), active compounds read low 0.972 | locus YEL061C, strain CIN8, active compounds read low 1 | locus YER015W, strain faa2, active compounds read low 0.996 | locus YER016W, strain bim1, active compounds read low 0.96 | locus YER110C, active compounds read low 0.99 | locus YER111C, strain swi4, active compounds read low 0.965 | locus YER155C, strain BEM2 (second series), active compounds read low 1.01 | locus YER155C, strain BEM2, active compounds read low 0.996 | locus YER167W, strain BCK2, active compounds read low 0.995 | locus YFR010W, strain ubp6, active compounds read low 0.996 | locus YGL078C, strain dbp3, active compounds read low 0.977 | locus YGL086W, strain mad1, active compounds read low 1 | locus YGL167C, strain pmr1, active compounds read low 0.977 | locus YGL173C, strain kem1, active compounds read low 0.979 | locus YGL227W, strain vid30, active compounds read low 0.988 | locus YGL240W, strain doc1, active compounds read low 1.01 | locus YGL248W, strain PDE1, active compounds read low 0.998 | locus YGL253W, strain hxk2, active compounds read low 0.968 | locus YGR135W, strain pre9, active compounds read low 0.995 | locus YGR229C, strain SMI1, active compounds read low 0.989 | locus YGR252W, strain gcn5, active compounds read low 1.17 | locus YHR013C, strain ard1, active compounds read low 0.92 | locus YHR027C, strain rpn1, active compounds read low 0.973 | locus YHR030C, strain SLT2, active compounds read low 0.995 and 0.954 | locus YHR079C, strain IRE1 (second series), active compounds read low 0.97 | locus YHR079C, strain IRE1, active compounds read low 0.981 | locus YHR094C, strain hxt1, active compounds read low 0.968 | locus YHR129C, strain ARP1, active compounds read low 0.997 | locus YHR142W, strain chs7, active compounds read low 0.968 | locus YHR200W, strain rpn10, active compounds read low 0.98 | locus YIL066C, strain RNR3, active compounds read low 1.01 | locus YIL073C, strain SPO22, active compounds read low 0.842 | locus YIL125W, strain kgd1, active compounds read low 0.954 | locus YIR030C, strain dcg1, active compounds read low 0.983 | locus YJL092W, strain hpr5, active compounds read low 0.981 | locus YJL095W, strain BCK1 (second series), active compounds read low 0.983 | locus YJL095W, strain BCK1, active compounds read low 1.02 and 0.967 | locus YJL115W, strain asf1, active compounds read low 0.968 | locus YJL129C, strain trk1, active compounds read low 0.98 | locus YJL134W, strain LCB3, active compounds read low 0.985 | locus YJL154C, strain vps35, active compounds read low 0.978 | locus YJL164C, strain tpk1, active compounds read low 0.963 | locus YJL166W, strain qcr8, active compounds read low 1.01 | locus YJL168C, strain set2, active compounds read low 0.977 | locus YJL187C, strain SWE1 (second series), active compounds read low 0.987 | locus YJR043C, strain POL32, active compounds read low 1
